Results taken from the supplement of paper PMC8699584.
± gives the standard deviation of the averaged measurements.

Assays:
Molm13 = assay: cell viability relative to DMSO control (bortezomib = 0%); higher = less growth inhibition; settings: 10 nM; 72 h
How it was run: (§1)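 FLT3-ITD+ acute myeloid leukemia cells were dispensed onto a library of 679 approved and investigational compounds in 384-well plates, at 1000 cells per well in 50 µL and a single 10 nM dose, for 72 h. The screen was run in duplicate. Cell viability was read by CellTiter-Glo luminescence on an EnVision reader. Values were converted to percentages by per-plate linear regression between DMSO-treated cells (100%) and positive-control-treated cells (0%).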

Mv4-11 = assay: as above; settings: 10 nM; 72 h
How it was run: as §1

| Structure (SMILES) | cell viability (Molm13) | cell viability (Mv4-11) |
| --- | --- | --- |
| CC(=O)N[C@H]1[C@@H](O[C@@H]2O[C@H](CC(O)[C@H]3O[C@@H](n4ccc(=O)[nH]c4=O)[C@H](O)[C@@H]3O)[C@H](O)[C@H](O)[C@H]2NC(=O)/C=C/CC(C)C)O[C@H](CO)[C@@H](N)[C@@H]1O (stereo partly specified) [Tunicamycin] | 105 ± 14% | 103 ± 3.8% |
| COC(=O)C1(OC)CC2OC1(C)n1c3ccccc3c3c4c(c5c6ccccc6n2c5c31)C(=O)N(C)C4 (stereo unspecified) | 115 ± 6.2% | 109 ± 2% |
| CN[C@@H]1C[C@H]2O[C@@](C)([C@@H]1OC)n1c3ccccc3c3c4c(c5c6ccccc6n2c5c31)C(=O)NC4 [Staurosporine] | 11.9 ± 18% | 5.41 ± 3.4% |
| COc1cc([C@@H]2c3cc4c(cc3[C@H](O)[C@H]3COC(=O)[C@@H]23)OCO4)cc(OC)c1OC [Picropodophyllin (PPP)] | 98.4 ± 8.1% | 109 ± 3.8% |
| COc1ccc2c(c[n+](C)c3c4cc5c(cc4ccc23)OCO5)c1OC [Chelerythrine chloride] | 115 ± 13% | 112 ± 6.5% |
| O=C([O-])C(Cl)Cl.[Na+] [Sodium†Dichloroacetate] | 74 ± 24% | 110.7 ± 0.021% |
| Cc1ccccc1-n1c(Cn2ncc3c(N)ncnc32)nc2cccc(C)c2c1=O | 117 ± 1.4% | 117 ± 14% |
| N#C/C(=C\c1ccc(O)c(O)c1)C(N)=S | 91.3 ± 7.4% | 104 ± 2.4% |
| O=C(O)c1nn(Cc2ccc(Cl)cc2Cl)c2ccccc12 [Lonidamine] | 123 ± 1.8% | 120 ± 4.8% |
| Cc1ccccc1-n1c(Cn2cnc3c(N)ncnc32)nc2cccc(C)c2c1=O | 108 ± 13% | 111 ± 5.5% |
| C/C(O)=C(\C#N)C(=O)Nc1cc(Br)ccc1Br | 108 ± 6.6% | 114 ± 7.8% |
| COc1ccc2c(c[n+](C)c3c4cc5c(cc4ccc23)OCO5)c1OC [Chelerythrine (chloride)] | 106 ± 10% | 108 ± 1.4% |
| CC(=O)OC(C)(C)/C=C/C(=O)[C@](C)(O)[C@H]1[C@H](O)C[C@@]2(C)[C@@H]3CC=C4[C@H](C[C@H](O)C(=O)C4(C)C)[C@]3(C)C(=O)C[C@]12C [Cucurbitacin B] | 61.7 ± 0.99% | 82.9 ± 4.3% |
| COc1ccc(N(C(=O)Oc2c(C)cccc2C)c2ccnc(Nc3ccc(N4CCN(C)CC4)cc3)n2)c(OC)c1 | 94.5 ± 18% | 108 ± 5.2% |
| CC(C)(C)c1cc(C=C(C#N)C#N)cc(C(C)(C)C)c1O [Tyrphostin 9] | 96.2 ± 18% | 99.7 ± 4.1% |
| COC[C@H]1OC(=O)c2coc3c2[C@@]1(C)C1=C(C3=O)[C@@H]2CCC(=O)[C@@]2(C)C[C@H]1OC(C)=O [Wortmannin] | 114 ± 9% | 110.22 ± 0.09% |
| CC(C)=CCC[C@](C)(O)[C@H]1CC[C@]2(C)[C@@H]1[C@H](O)C[C@@H]1[C@@]3(C)CC[C@H](O[C@@H]4O[C@H](CO)[C@@H](O)[C@H](O)[C@H]4O)C(C)(C)[C@@H]3CC[C@]12C [Ginsenoside Rh2] | 116 ± 2.1% | 111 ± 2.3% |
| O=c1[nH]c2ccccc2n1C1CCN(Cc2ccc(-c3[nH]c4cc5ncnc5cc4nc3-c3ccccc3)cc2)CC1 [AKT inhibitor VIII] | 103 ± 12% | 103 ± 5.7% |
